The results in this text go back to PubChem BioAssay (NCI).

Among the test systems are DU-145 prostate; K-562 leukemia; MALME-3M melanoma; MDA-MB-231 breast; RXF 393 renal; SF-268 CNS; SF-295 CNS; SF-539 CNS; UACC-257 melanoma; M14 melanoma.
Holding throughout (assay): NCI-60 one-dose screen, 48 h (100 = growth as untreated, 0 = no growth, -100 = all killed)
What all share (conditions): 10 µM unless noted

This is part of a sample that, as a whole, favours compounds with a hit. Of some 83,000 tested, about 20% had one in any assay.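 For each line, cells grew in 96-well plates with the test compound present at a single concentration for 48 hours.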 Values without a mark were called inactive. Active and inactive are the calls of the source. How the source made its calls: active means growth percent below 10; inactive means the rest.

In the case of `S=C(Nc1ccccc1)c1ccccn1`, the growth with DU-145 prostate is 120%; in the experiment on K-562 leukemia, 99.7%; with MALME-3M melanoma, 114%; in the experiment with MDA-MB-231 breast, 102%; in the experiment on RXF 393 renal, 128%; in the experiment on SF-268 CNS, 105%. Further, the growth is 114% in the experiment with SF-295 CNS, 91.1% with SF-539 CNS, 31.3% with UACC-257 melanoma and 90.6% with M14 melanoma.

On to `CC(C)(C)c1ccc(O)c(Cc2cc(C(C)(C)C)ccc2O)c1`, for which the growth with DU-145 prostate was 105%; in the experiment with K-562 leukemia, 87.1%; in the experiment with MALME-3M melanoma, 104%; in the experiment with MDA-MB-231 breast, 88.1%; in the experiment with RXF 393 renal it was 101%; in the experiment on SF-268 CNS it was 93.1%. Besides, the growth with SF-295 CNS is 109%; with SF-539 CNS, 108%; in the experiment on UACC-257 melanoma it was 86.6%; in the experiment with M14 melanoma, 92.3%.

For the compound `S=c1ssnc1-c1cc2ccccc2o1`, the growth is 97.5% in the experiment with DU-145 prostate; 55.7% in the experiment on K-562 leukemia; 79.8% in the experiment on MALME-3M melanoma; 91.2% with MDA-MB-231 breast; 85.6% in the experiment with RXF 393 renal; 78.8% with SF-268 CNS. Also, the growth with SF-295 CNS is 75.1%; in the experiment with SF-539 CNS it was 102%; with UACC-257 melanoma it was 94.5%; with M14 melanoma, 52.4%.

For `COc1ccc2nc(-c3ccc(Cl)cc3)cc(C(=O)N3N=C(c4ccc(N)cc4)CC3c3ccccc3)c2c1` (stereo not given), the growth was 55% in the experiment with DU-145 prostate; 17.5% with K-562 leukemia; 62.5% with MALME-3M melanoma; 83.8% with MDA-MB-231 breast; 35.3% in the experiment on RXF 393 renal; 48.3% with SF-268 CNS. The growth with SF-295 CNS is 24.2%; in the experiment on SF-539 CNS it was 43.4%; with UACC-257 melanoma, 67.1%; with M14 melanoma, 38.9%.

For the compound `O=S(=O)(Nc1nccs1)c1ccc(Nc2nc(-c3ccncc3)cs2)cc1`, the growth was 106% with DU-145 prostate; 109% in the experiment with K-562 leukemia; 113% in the experiment on MALME-3M melanoma; 105% in the experiment on MDA-MB-231 breast; 110% in the experiment on RXF 393 renal; 107% in the experiment with SF-268 CNS. Also, the growth was 120% in the experiment with SF-295 CNS, 88.2% with SF-539 CNS, 109% with UACC-257 melanoma and 103% with M14 melanoma.

On to `CCCCCOC(=O)c1ccccc1O`, for which the growth with DU-145 prostate was 107%; in the experiment on K-562 leukemia, 99.9%; in the experiment on MALME-3M melanoma it was 109%; in the experiment with MDA-MB-231 breast, 110%; in the experiment with RXF 393 renal it was 123%; with SF-268 CNS it was 105%. For the same compound, the growth in the experiment with SF-295 CNS is 98%; in the experiment on SF-539 CNS, 99.7%; with UACC-257 melanoma, 94.3%; in the experiment with M14 melanoma, 97.4%.

For `C=C1C(=O)O[C@H]2[C@H]1CC/C(COC(=O)c1c[nH]c3ccccc13)=C\CC[C@@]1(C)O[C@@H]21`, the growth is -68.6% (active) with DU-145 prostate; -16.1% (active) in the experiment on K-562 leukemia; -73.7% (active) in the experiment with MALME-3M melanoma; -68.8% (active) in the experiment with MDA-MB-231 breast; -90.6% (active) in the experiment on RXF 393 renal; -40.8% (active) with SF-268 CNS. Besides, the growth with SF-295 CNS was 50.2%; in the experiment with SF-539 CNS it was -61.3% (active); in the experiment with UACC-257 melanoma, -58.8% (active); with M14 melanoma, -64.7% (active).

Take `CCOc1ccc(C2N(c3cc(OC)c(OC)c(OC)c3)C(=O)C2(F)F)cc1` (stereo not given): the growth with DU-145 prostate was 30.1%; in the experiment with K-562 leukemia, 8.49% (active); in the experiment with MALME-3M melanoma, 63.1%; with MDA-MB-231 breast it was 46.1%; with RXF 393 renal, 54.2%; in the experiment on SF-268 CNS it was 52.4%. The growth with SF-295 CNS is 56.3%; with SF-539 CNS, 10.8%; in the experiment with UACC-257 melanoma, 58.7%; in the experiment with M14 melanoma it was 27.5%.

For the compound `CN(C)CSc1nc2ccccc2s1`, the growth with DU-145 prostate is 105%; in the experiment on K-562 leukemia it was 119%; in the experiment with MALME-3M melanoma, 86.7%; with MDA-MB-231 breast it was 91.7%; in the experiment with RXF 393 renal, 106%; in the experiment with SF-268 CNS it was 101%. The growth in the experiment on SF-295 CNS is 92.8%; in the experiment with SF-539 CNS, 94.2%; in the experiment on UACC-257 melanoma, 113%; in the experiment on M14 melanoma it was 88.8%.

As to `C=CCn1c(SCC(=O)Nc2ccc(C(=O)/C=C/c3cc(OC)c(OC)c(OC)c3)cc2)nnc1-c1ccc(Cl)cc1`, the growth in the experiment on DU-145 prostate was 10.8%; with K-562 leukemia, 9.24% (active); in the experiment on MALME-3M melanoma, 66.2%; in the experiment on MDA-MB-231 breast, 35.5%; in the experiment on RXF 393 renal, -42.4% (active); with SF-268 CNS, 19.8%. Further, the growth with SF-295 CNS is 38.9%; with SF-539 CNS, 17.2%; with UACC-257 melanoma, 51.3%; with M14 melanoma it was 12.6%.

Regarding `CCOC(=O)c1c(C)nc2c(c1N)CC(=O)N2CCc1ccccc1`, the growth in the experiment with DU-145 prostate is 9.55% (active); with K-562 leukemia, 11.7%; with MALME-3M melanoma, 49.1%; in the experiment with MDA-MB-231 breast it was 31.8%; in the experiment on RXF 393 renal, 27.1%; with SF-268 CNS it was 24%. Also, the growth with SF-295 CNS is 15.6%; in the experiment on SF-539 CNS, 13.7%; in the experiment with UACC-257 melanoma, 56.6%; in the experiment on M14 melanoma, 18%.

In the case of `O=C(Nc1cc(Nc2ncccc2-c2ncnc3nc[nH]c23)ccc1F)c1cc(C(F)(F)F)cc(C(F)(F)F)c1`, the growth with DU-145 prostate is 20.9%; in the experiment on K-562 leukemia, -13.7% (active); with MALME-3M melanoma, -58.4% (active); with MDA-MB-231 breast it was -51.3% (active); with RXF 393 renal, -63.4% (active); with SF-268 CNS, 21.8%. The growth in the experiment on SF-295 CNS was -52.8% (active); in the experiment with SF-539 CNS it was -56% (active); in the experiment with UACC-257 melanoma, -0.588% (active); in the experiment with M14 melanoma it was -41.7% (active).

Regarding `O=C1CCc2ccccc2N1`, the growth in the experiment on DU-145 prostate was 103%; in the experiment with K-562 leukemia it was 90.2%; in the experiment on MALME-3M melanoma it was 88.5%; with MDA-MB-231 breast, 110%; with RXF 393 renal, 111%; with SF-268 CNS it was 97.4%. The growth in the experiment on SF-295 CNS is 107%; with SF-539 CNS, 105%; with UACC-257 melanoma it was 106%; in the experiment with M14 melanoma, 99.2%.

`COc1ccccc1-c1ccc2nc(NC(=O)Nc3cc(C(F)(F)F)cc(C(F)(F)F)c3)sc2c1`: the growth with DU-145 prostate was 19.5%; in the experiment on K-562 leukemia it was 5.97% (active); with MALME-3M melanoma it was -13% (active); in the experiment on MDA-MB-231 breast, -64.2% (active); with RXF 393 renal it was -6.71% (active); with SF-268 CNS, 16.8%. For the same compound, the growth is -0.289% (active) in the experiment on SF-295 CNS, 5.2% (active) in the experiment with SF-539 CNS, -5.57% (active) in the experiment with UACC-257 melanoma and 16% in the experiment with M14 melanoma.
